Experimental data from publication PMC7862700, “An all-to-all approach to the identification of sequence-specific readers for epigenetic DNA modifications on cytosine”.

Legend:
Experiment in all cases: DAPPL (digital affinity profiling via proximity ligation, sequencing); 10 mM Tris-HCl pH 7.5, 50 mM NaCl, 1 mM DTT, 4% glycerol, room temperature, 30 min; GST-TFs on glutathione beads, 16-mer random dsDNA library, 0.1% formaldehyde crosslink after washing; high values mean tight binding
[1] = molecular target: T1, FEV (Homo sapiens, UniProt Q99581 1-238); conditions: protein: recombinant; tags: N-terminal GST; dsDNA, one strand shown
T1 sequence: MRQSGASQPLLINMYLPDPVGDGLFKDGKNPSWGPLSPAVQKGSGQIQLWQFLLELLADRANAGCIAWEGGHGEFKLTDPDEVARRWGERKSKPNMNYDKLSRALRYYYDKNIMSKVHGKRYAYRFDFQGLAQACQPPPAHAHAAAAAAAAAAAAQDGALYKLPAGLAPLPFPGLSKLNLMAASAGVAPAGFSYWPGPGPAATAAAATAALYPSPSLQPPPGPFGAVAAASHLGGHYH
Outline: (§1)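 Binding signal is each hexamer's read frequency for a factor divided by its frequency in the tag-only sample. The factors were GST-fused human transcription factors from yeast, captured on glutathione beads, DNA-barcoded and pooled with that sample. Pools were incubated with 200 nmole of a random double-stranded 16-mer DNA library in Tris/NaCl/DTT/glycerol buffer at room temperature for 30 min, then washed, crosslinked with 0.1% formaldehyde, proximity-ligated with BsaI/T4 ligase (1 h, 37 °C), PCR-amplified and sequenced on an Illumina NextSeq500.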

[2] = molecular target: ETV5 (Homo sapiens, UniProt P41161 1-510); conditions: protein: recombinant; tags: N-terminal GST; dsDNA, one strand shown
ETV5, sequence (P41161 whole entry): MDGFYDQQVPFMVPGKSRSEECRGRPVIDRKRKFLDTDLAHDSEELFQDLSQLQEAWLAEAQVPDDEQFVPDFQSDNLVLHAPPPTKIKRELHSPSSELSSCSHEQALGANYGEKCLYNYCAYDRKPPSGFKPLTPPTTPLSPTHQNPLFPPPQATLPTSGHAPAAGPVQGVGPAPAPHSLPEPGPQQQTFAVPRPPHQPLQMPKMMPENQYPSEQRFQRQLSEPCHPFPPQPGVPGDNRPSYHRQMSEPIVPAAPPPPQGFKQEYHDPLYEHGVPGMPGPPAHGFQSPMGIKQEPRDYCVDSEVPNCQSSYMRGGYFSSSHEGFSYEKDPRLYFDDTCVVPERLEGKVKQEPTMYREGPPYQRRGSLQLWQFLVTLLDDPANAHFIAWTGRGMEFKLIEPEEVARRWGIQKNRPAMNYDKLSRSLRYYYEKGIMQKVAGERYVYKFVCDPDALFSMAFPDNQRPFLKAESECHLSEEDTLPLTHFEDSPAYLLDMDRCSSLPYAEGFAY
Outline: as §1

[3] = molecular target: HSF1 (Homo sapiens, UniProt Q00613 1-529); conditions: protein: recombinant; tags: N-terminal GST; chain copies: 3; dsDNA, one strand shown
HSF1, sequence (Q00613 whole entry): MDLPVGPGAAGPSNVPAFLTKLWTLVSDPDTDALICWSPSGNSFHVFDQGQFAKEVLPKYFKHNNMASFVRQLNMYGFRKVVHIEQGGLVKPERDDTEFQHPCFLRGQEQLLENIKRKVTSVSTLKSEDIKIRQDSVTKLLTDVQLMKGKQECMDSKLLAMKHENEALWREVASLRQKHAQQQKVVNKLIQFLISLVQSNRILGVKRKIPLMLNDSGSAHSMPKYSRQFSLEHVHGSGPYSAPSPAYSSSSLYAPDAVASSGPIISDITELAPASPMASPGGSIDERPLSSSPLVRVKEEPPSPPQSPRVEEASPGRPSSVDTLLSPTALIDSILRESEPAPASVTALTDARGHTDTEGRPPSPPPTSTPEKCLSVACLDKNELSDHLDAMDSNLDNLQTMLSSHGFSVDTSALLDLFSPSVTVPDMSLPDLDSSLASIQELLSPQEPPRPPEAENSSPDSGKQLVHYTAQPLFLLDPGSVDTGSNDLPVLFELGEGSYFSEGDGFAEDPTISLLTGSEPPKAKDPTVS
Outline: as §1

[4] = molecular target: ELF4 (Homo sapiens, UniProt Q99607 1-663); conditions: protein: recombinant; tags: N-terminal GST; dsDNA, one strand shown
ELF4, sequence (Q99607 whole entry): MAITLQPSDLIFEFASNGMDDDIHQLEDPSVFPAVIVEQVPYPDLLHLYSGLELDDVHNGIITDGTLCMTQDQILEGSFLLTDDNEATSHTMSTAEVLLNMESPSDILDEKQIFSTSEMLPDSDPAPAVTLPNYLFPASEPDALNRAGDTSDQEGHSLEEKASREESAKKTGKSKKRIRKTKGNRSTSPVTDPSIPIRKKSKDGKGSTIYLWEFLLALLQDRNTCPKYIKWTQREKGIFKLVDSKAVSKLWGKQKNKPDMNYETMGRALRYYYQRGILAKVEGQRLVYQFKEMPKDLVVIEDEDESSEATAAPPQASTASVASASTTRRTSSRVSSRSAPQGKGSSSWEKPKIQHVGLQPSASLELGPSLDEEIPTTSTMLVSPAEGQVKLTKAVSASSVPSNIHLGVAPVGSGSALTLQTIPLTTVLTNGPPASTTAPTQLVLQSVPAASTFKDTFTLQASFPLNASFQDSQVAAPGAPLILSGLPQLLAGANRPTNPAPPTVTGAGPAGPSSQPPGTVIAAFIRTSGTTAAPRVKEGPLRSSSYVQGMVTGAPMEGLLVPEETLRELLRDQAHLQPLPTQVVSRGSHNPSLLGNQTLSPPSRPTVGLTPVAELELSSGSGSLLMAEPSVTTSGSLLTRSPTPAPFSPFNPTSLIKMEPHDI
Outline: as §1

[5] = molecular target: T2, ELK4 (Homo sapiens, UniProt P28324-2 1-405); conditions: protein: recombinant; tags: N-terminal GST; dsDNA, one strand shown
T2 sequence: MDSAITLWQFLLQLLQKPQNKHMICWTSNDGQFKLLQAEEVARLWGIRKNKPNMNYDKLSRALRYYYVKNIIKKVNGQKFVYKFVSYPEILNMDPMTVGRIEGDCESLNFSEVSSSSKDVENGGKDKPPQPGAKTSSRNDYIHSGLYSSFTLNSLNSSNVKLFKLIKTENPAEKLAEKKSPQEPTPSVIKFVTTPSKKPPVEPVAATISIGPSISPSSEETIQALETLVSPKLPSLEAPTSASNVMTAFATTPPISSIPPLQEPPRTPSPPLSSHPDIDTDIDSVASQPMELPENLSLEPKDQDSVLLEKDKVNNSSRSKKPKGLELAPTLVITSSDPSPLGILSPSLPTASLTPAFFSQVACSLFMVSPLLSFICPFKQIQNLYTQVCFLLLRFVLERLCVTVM
Outline: as §1

[6] = molecular target: T3, ETV2 (Homo sapiens, UniProt O00321 1-342); conditions: protein: recombinant; tags: N-terminal GST; dsDNA, one strand shown
T3 sequence: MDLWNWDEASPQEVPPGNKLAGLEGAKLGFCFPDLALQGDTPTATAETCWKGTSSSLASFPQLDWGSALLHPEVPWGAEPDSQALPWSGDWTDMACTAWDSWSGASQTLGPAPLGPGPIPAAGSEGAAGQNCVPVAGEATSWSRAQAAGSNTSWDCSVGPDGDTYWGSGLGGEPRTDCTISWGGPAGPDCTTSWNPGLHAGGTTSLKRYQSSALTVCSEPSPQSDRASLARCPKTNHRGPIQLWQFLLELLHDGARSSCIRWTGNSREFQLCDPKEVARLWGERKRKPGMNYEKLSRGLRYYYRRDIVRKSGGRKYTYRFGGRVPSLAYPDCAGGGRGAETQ
Outline: as §1

[7] = molecular target: CRX (Homo sapiens, UniProt O43186 1-299); conditions: protein: recombinant; tags: N-terminal GST; dsDNA, one strand shown
CRX, sequence (O43186 whole entry): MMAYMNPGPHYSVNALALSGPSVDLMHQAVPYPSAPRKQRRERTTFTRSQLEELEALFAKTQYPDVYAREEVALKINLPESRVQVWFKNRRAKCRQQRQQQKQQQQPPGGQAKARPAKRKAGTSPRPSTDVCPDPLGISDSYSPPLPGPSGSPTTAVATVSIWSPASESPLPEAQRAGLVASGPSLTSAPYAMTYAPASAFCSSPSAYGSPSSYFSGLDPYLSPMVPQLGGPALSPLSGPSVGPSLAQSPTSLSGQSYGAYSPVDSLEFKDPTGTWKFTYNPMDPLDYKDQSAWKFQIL
Outline: as §1

[8] = molecular target: T4, ERF (Homo sapiens, UniProt P50548 1-548); conditions: protein: recombinant; tags: N-terminal GST; dsDNA, one strand shown
T4 sequence: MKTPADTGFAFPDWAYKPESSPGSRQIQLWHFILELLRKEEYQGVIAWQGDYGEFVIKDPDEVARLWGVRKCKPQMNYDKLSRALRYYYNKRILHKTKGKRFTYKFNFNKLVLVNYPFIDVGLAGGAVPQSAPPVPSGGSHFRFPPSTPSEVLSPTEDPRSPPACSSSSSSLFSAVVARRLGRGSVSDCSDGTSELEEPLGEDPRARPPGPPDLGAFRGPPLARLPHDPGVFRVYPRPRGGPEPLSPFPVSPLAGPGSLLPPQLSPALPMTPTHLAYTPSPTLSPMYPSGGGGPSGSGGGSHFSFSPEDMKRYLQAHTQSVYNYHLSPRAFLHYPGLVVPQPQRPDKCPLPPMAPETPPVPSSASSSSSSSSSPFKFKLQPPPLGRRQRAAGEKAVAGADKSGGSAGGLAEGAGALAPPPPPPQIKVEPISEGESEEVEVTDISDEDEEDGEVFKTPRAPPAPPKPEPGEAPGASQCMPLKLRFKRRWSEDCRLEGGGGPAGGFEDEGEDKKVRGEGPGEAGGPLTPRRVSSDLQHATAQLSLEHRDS
Outline: as §1

[9] = molecular target: T5, ETV3L (Homo sapiens, UniProt Q6ZN32 1-361); conditions: protein: recombinant; tags: N-terminal GST; dsDNA, one strand shown
T5 sequence: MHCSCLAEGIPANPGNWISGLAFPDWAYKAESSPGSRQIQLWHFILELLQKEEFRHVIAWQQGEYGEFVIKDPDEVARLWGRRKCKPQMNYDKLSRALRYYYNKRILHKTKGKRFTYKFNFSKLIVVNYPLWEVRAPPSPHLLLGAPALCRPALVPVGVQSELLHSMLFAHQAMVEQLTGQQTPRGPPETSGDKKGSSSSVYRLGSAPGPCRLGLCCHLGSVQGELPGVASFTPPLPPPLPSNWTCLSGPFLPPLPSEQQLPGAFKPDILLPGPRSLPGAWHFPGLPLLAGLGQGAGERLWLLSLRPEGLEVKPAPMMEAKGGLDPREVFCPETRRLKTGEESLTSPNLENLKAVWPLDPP
Outline: as §1

[10] = molecular target: T6, ETS2 (Homo sapiens, UniProt P15036 1-469); conditions: protein: recombinant; tags: N-terminal GST; dsDNA, one strand shown
T6 sequence: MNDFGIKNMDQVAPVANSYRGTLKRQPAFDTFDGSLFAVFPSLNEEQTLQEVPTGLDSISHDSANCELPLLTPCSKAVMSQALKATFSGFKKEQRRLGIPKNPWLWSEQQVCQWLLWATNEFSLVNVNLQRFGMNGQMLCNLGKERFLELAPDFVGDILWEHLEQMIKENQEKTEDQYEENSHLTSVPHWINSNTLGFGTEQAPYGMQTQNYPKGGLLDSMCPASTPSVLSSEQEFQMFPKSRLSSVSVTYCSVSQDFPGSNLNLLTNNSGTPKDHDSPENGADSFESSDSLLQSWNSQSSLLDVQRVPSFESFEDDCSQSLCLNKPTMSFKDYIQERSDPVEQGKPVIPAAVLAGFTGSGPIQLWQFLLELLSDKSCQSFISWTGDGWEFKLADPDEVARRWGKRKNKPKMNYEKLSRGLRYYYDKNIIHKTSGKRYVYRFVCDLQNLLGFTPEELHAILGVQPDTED
Outline: as §1

[11] = molecular target: T7, SPDEF (Homo sapiens, UniProt O95238 1-335); conditions: protein: recombinant; tags: N-terminal GST; dsDNA, one strand shown
T7 sequence: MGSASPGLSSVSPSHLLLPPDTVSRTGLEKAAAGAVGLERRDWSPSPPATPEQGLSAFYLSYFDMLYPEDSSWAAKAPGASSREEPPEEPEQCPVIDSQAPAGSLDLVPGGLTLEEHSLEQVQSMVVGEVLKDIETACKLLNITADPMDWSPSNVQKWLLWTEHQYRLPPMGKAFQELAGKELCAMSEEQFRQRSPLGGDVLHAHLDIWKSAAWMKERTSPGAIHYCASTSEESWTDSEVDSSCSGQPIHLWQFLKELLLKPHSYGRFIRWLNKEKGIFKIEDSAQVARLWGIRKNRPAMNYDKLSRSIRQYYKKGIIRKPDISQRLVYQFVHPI
Outline: as §1

[12] = molecular target: T8, ELF5 (Homo sapiens, UniProt Q9UKW6-2 1-255); conditions: protein: recombinant; tags: N-terminal GST; dsDNA, one strand shown
T8 sequence: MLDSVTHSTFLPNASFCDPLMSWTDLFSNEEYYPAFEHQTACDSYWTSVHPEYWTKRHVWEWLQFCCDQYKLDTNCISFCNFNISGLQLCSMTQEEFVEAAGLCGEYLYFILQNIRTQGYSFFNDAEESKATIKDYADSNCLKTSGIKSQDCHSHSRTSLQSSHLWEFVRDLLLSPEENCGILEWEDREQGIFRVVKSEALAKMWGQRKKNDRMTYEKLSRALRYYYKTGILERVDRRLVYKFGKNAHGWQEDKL
Outline: as §1

[13] = molecular target: T9, ETV3 (Homo sapiens, UniProt P41162-2 1-143); conditions: protein: recombinant; tags: N-terminal GST; dsDNA, one strand shown
T9 sequence: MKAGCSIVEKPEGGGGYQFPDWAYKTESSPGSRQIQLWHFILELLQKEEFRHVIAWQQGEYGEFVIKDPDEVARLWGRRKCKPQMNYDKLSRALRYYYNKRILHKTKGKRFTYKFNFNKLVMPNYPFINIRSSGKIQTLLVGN
Outline: as §1

[14] = molecular target: ETV6 (Homo sapiens, UniProt P41212 1-452); conditions: protein: recombinant; tags: N-terminal GST; dsDNA, one strand shown
ETV6, sequence (P41212 whole entry): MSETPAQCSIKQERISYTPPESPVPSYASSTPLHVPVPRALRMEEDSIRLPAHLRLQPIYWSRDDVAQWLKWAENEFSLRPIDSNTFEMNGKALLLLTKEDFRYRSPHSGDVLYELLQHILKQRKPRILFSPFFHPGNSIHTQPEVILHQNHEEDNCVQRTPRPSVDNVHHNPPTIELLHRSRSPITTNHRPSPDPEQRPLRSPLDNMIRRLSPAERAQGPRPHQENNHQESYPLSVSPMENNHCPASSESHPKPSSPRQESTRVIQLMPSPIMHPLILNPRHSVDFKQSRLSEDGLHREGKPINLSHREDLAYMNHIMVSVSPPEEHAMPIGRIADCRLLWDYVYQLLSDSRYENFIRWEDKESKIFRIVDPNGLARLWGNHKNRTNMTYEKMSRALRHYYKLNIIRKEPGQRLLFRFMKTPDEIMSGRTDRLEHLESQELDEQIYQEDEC
Outline: as §1

[15] = molecular target: T10, ELF3 (Homo sapiens, UniProt P78545 1-371); conditions: protein: recombinant; tags: N-terminal GST; dsDNA, one strand shown
T10 sequence: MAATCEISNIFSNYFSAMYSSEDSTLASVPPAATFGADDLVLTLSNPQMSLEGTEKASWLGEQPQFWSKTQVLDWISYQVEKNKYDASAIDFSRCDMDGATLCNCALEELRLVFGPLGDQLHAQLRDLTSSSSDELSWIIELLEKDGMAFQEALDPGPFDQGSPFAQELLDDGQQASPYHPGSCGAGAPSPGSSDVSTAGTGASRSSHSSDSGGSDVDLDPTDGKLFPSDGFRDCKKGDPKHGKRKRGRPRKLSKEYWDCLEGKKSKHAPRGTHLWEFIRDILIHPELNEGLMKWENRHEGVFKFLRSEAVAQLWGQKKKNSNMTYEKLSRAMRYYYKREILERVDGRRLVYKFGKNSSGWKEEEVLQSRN
Outline: as §1

[16] = molecular target: T11, ETV7 (Homo sapiens, UniProt Q9Y603 1-341); conditions: protein: recombinant; tags: N-terminal GST; dsDNA, one strand shown
T11 sequence: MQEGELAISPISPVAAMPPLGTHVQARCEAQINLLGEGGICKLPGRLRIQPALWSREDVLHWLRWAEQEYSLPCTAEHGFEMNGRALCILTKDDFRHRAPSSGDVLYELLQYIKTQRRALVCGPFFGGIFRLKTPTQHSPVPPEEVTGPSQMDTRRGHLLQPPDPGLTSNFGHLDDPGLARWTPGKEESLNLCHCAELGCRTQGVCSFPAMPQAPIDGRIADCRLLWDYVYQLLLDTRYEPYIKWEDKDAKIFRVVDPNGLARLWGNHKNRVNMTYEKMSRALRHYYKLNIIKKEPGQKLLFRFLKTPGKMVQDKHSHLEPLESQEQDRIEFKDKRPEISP
Outline: as §1

| Sequence | binding signal [1] | binding signal [2] | binding signal [3] | binding signal [4] | binding signal [5] | binding signal [6] | binding signal [7] | binding signal [8] | binding signal [9] | binding signal [10] | binding signal [11] | binding signal [12] | binding signal [13] | binding signal [14] | binding signal [15] | binding signal [16] |
| --- | --- | --- | --- | --- | --- | --- | --- | --- | --- | --- | --- | --- | --- | --- | --- | --- |
| GTTATC | 1.05 fold enrichment (6-mer frequency, TF over GST control) | 1.12 fold enrichment (6-mer frequency, TF over GST control) | 1.03 fold enrichment (6-mer frequency, TF over GST control) | 1.04 fold enrichment (6-mer frequency, TF over GST control) | 1.22 fold enrichment (6-mer frequency, TF over GST control) | 1.21 fold enrichment (6-mer frequency, TF over GST control) | 1.24 fold enrichment (6-mer frequency, TF over GST control) | 1.06 fold enrichment (6-mer frequency, TF over GST control) | 1.07 fold enrichment (6-mer frequency, TF over GST control) | 1.14 fold enrichment (6-mer frequency, TF over GST control) | 1.11 fold enrichment (6-mer frequency, TF over GST control) | 1.14 fold enrichment (6-mer frequency, TF over GST control) | 1.07 fold enrichment (6-mer frequency, TF over GST control) | 1.1 fold enrichment (6-mer frequency, TF over GST control) |  |  |
| ACATCG | 1.01 fold enrichment (6-mer frequency, TF over GST control) | 1.04 fold enrichment (6-mer frequency, TF over GST control) | 1.01 fold enrichment (6-mer frequency, TF over GST control) | 1.09 fold enrichment (6-mer frequency, TF over GST control) | 1.13 fold enrichment (6-mer frequency, TF over GST control) |  |  | 1.11 fold enrichment (6-mer frequency, TF over GST control) | 1.18 fold enrichment (6-mer frequency, TF over GST control) | 1.02 fold enrichment (6-mer frequency, TF over GST control) | 1.08 fold enrichment (6-mer frequency, TF over GST control) | 1.01 fold enrichment (6-mer frequency, TF over GST control) | 1.08 fold enrichment (6-mer frequency, TF over GST control) | 1.04 fold enrichment (6-mer frequency, TF over GST control) | 1.04 fold enrichment (6-mer frequency, TF over GST control) | 1.07 fold enrichment (6-mer frequency, TF over GST control) |
